HT1080NT lethal: kills 2HG-producing HT-1080-NT fibrosarcoma cells; Potency, µM (highest dose often 46.1 µM), without a hit: top-dose activity, negative = less viability, actives largely listed as cytotoxic; 360,000 compounds, 1.6% hits; HT-1080-NT fibrosarcoma viability, CellTiter-Glo ATP luminescence, 48 h; AID 686970;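 note: NT is the 2HG producing partner of a matched IDH1 knockdown line; potency is the fitted concentration of half-maximal effect; 0% = DMSO-treated cells and -100% = media-only wells without cells; nearly all actives have a fitted effect of over 55% in size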
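Toxicity toward the 2HG-producing NT line was scored as %Activity, normalised to DMSO and no-cell wells, from CellTiter-Glo luminescence after 48 hours' treatment.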
IL1B secr inh: blocks inflammasome-driven IL-1 beta release | THP-1 LPS/ATP IL-1B secretion, AlphaLISA, 16 h; active compounds read low | activity change, % at 57.5 µM | 360,000 compounds, 4.7% hits; in the data active = activity change below about -50%; inconclusive = mostly about -30% to -49%
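Secreted IL-1B measured by AlphaLISA bead assay after 16 h compound exposure of THP-1 cells; compounds (final up to 57.5 uM) added 1 h before LPS (250 ng/mL) and ATP (1.25 mM) stimulation; lower signal means less secretion.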
HT1080 IDH1KD tx: HT-1080 IDH1 knockdown cell toxicity (counter line) | HT-1080 IDH1 knockdown viability, ATP luminescence, 48 h | Potency, µM (highest dose often 46.1 µM), inactives show top-dose activity, negative = toxicity, actives largely listed as cytotoxic | 360,000 compounds, 2% hits | AID 686971;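 note: potency is the fitted concentration of half-maximal effect; 0% = DMSO wells and -100% = cell-free medium wells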
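After a 2 h attachment period, IDH1KD HT-1080 cells took pin-transferred compound for 48 h at 37 °C; ATP-based luminescence after 10 min room-temperature reagent incubation reported viability.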
DT40 TDP1 no CPT: qHTS for Inhibitors of human tyrosyl-DNA phosphodiesterase 1 (TDP1): qHTS in cells in absence of CPT | DT40 Tdp1-/- hTDP1 cells, no CPT, ATP luminescence, 48 h | Potency, µM (titrated, usually from 46.2 µM), for inactives: at the highest dose activity change, negative = growth inhibition, actives largely listed as inhibitors | 420,000 compounds, 15% hits | AID 686978, 2013; note: potency is the fitted concentration of half-maximal effect; nearly all actives have a fitted effect of over 55% in size
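Seeded 400 DT40-hTDP1 cells/well (vehicle DMSO, no 20 nM CPT); pinned compounds; ≥48 hr at 37 °C; CellTiter-Glo luminescence as viability measure.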
DT40 TDP1 CPT: growth inhibition of DT40 Tdp1-/-;hTDP1 cells with camptothecin (screen for TDP1 inhibitors); AID 686979; 420,000 compounds, 12% hits; Potency, µM (titrated, usually from 46.2 µM), for inactives: top-dose activity change, negative = growth inhibition, hits mostly inhibitors; chicken DT40 Tdp1-/-;hTDP1 cells + 20 nM CPT, ATP luminescence, 48 h; note: potency is the fitted concentration of half-maximal effect; nearly all actives have a fitted effect of over 55% in size
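Chicken DT40 Tdp1-/- cells complemented with human TDP1, 400 cells/well, exposed to compounds plus 20 nM camptothecin for at least 48 h at 37 C; viability read as ATP content by CellTiter-Glo luminescence.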
* marks the source's active call; other numbers are inactive results; ? = inconclusive; . = not tested or not shown; [ ] = remark or other dose. Only some compounds are listed: those with a hit (about 19% of all), similar ones and a draw of the others. Unless noted, calls come from the whole dose curve; as a rule, active = well fitted curve in the direction sought with a large enough effect; inconclusive = small, poorly fitted or top-dose-only effect, or another doubt; inactive = no such curve, though single readings can be large; an effect the other way counts as inactive or inconclusive. Unless noted, % is set by controls: 0 for no effect and ±100 for the full control effect.

SMILES	HT1080NT lethal	IL1B secr inh	HT1080 IDH1KD tx	DT40 TDP1 no CPT	DT40 TDP1 CPT
CC1(c2ccc3ccccc3c2)NC(=O)N(CC(=O)N2CCCC(C(F)(F)F)C2)C1=O (centres undefined)	-11%	2	-16%	-7%	-28%
CCOC(=O)C1(Cc2cccc(Cl)c2)CCCN(C(=O)c2cn[nH]c2)C1 (centres undefined)	3%	0	14%	0%	-18%
Fc1ccc(-n2cc(-c3ccccc3)c3c(NC4CCCCC4)ncnc32)cc1	.	.	.	23µM*	21µM*
CCNC(=O)COc1ccc(/C=C2\COc3ccccc3C2=O)cc1OC	?	-102*	26µM*	13µM*	15µM*
COc1ccc(S(=O)(=O)N2CCCCCC2)cc1C(=O)N(C)CC(=O)Nc1c(Cl)cccc1Cl	2%	-9	-1%	?	?
Nc1c(C(=O)Nc2ccc3c(c2)OCCO3)nnn1Cc1cccc(Cl)c1	?	-21	?	16µM*	?
COc1ccc([C@H]2C[C@H](O)[C@@H](n3cc(COC(=O)c4ccccc4)nn3)CN2CC2CCCCC2)cc1	?	-9	?	23µM*	23µM*
COc1cc(CN2CCNC(=O)C2CC(=O)NC2CCCC2)cc(OC)c1 (centres undefined)	-1%	-15	4%	-7%	1%
NC1=NC[C@H](Cc2ccc(O)cc2)N1CCc1cccc2ccccc12	-1%	?	1%	15µM*	18µM*
OCCC1CN(Cc2ccon2)CCN1Cc1ccc(F)c(F)c1 (centres undefined)	2%	10	6%	-1%	1%
O=C(N/N=C/c1ccc(O)c(O)c1)c1cc(-c2ccccc2)nc2ccccc12	-10%	61	-28%	?	8.2µM*
NC(=O)c1nsc(C(=O)N(CC(=O)NC2CCCCC2)c2ccc(Cl)cc2)c1N	-17%	3	-3%	?	?
Cc1cc(SCC(=O)Nc2cccc(S(=O)(=O)NC3=NCCCCC3)c2)nc2ccccc12	0%	-57*	-8%	?	?
Nc1ccc(O)cc1C(=O)OCC(=O)c1ccc(C2CCCCC2)cc1	-15%	-94*	?	21µM*	?
COc1ccc(NC(=O)c2cc(-c3ccco3)nc3ccccc23)cn1	-4%	6	3%	21µM*	?
Cc1ccc(Cl)cc1N1CCN(CCNC(=O)Nc2ccc(Cl)cc2)CC1	.	.	.	?	12µM*
O=C(Nc1ccccc1)c1cc(S(=O)(=O)N2CCSCC2)ccc1Cl	2%	0	4%	?	?
COC(=O)[C@H]1C[C@H](OC(=O)NCc2ccc(OC)c(OC)c2)[C@@]2(O)CN(S(=O)(=O)c3ccc(C)cc3)CC2[C@H]1C(=O)OC (some centres undefined)	2%	-5	6%	?	-14%
COc1ccc(S(=O)(=O)N2CCC(C(=O)NCCC(=O)NCc3cccnc3)CC2)cc1	-6%	-6	-3%	?	-2%
CCOC(=O)[C@]12CCC=C1N(Cc1ccc3c(c1)OCO3)C(=O)[C@H](CC(=O)NCc1cccs1)C2	6%	-8	-11%	?	?
O=c1[nH]cc(CCc2ccccc2)c2ncncc12	16%	.	21%	?	?
CC(=O)OC1CCC2(C)C(=CCC3C2CCC2(C)C3C[C@@H]3O[C@]32C(C)=O)C1 (some centres undefined)	.	.	.	3%	13%
CNc1nc(NCCOc2ccccc2Cl)c2sccc2n1	?	?	-22%	9.2µM*	9.2µM*
O=C(NCCO)c1nc(C(=O)c2ccccc2)c2ccccc2n1	14%	1	11%	?	23µM*
O=C(c1ccccc1)N1CCN(C(=O)c2nn3c(C(F)(F)F)cc(-c4ccccc4)nc3c2Br)CC1	23%	-18	8%	18µM*	?
SMILES	HT1080NT lethal	IL1B secr inh	HT1080 IDH1KD tx	DT40 TDP1 no CPT	DT40 TDP1 CPT
Cc1ccc(OCC(=O)N/N=C/C=C/c2ccco2)cc1	-3%	-2	-3%	7.3µM*	8.2µM*
CCOC(=O)C1CCN(C(=O)c2ccc(Cl)c(Cl)c2)CC1	1%	12	4%	-15%	11%
FC(F)(F)c1cccc(N2CCN(c3nc4ccccc4n4cnnc34)CC2)c1	.	.	.	23µM*	?
CC(=O)O[C@H]1[C@H](O)[C@H](Oc2c(O)c(C)c3c4c2[C@@H](C)CC[C@@H]4[C@@H](C)C[C@H]3C=C(C)C)O[C@@H](C)[C@H]1O	?	-77*	?	18µM*	?
COC(=O)c1ccc(O)cc1	11%	9	?	3%	14%
CCSc1nc2sc3c(c2c(=O)n1-c1ccccc1)CCN(C)C3	-1%	-6	2%	?	?
Cc1cc(-c2ccc(C(C)C)c(S(=O)(=O)N3CCN(c4ccccc4)CC3)c2)on1	1.5µM*	31	1.8µM*	2.1µM*	2.6µM*
O=C1CC[C@@H](C(=O)O)N1	7%	1	5%	12%	21%
O=C(N/N=C/c1ccsc1)c1cc(-c2cccs2)nc2ccccc12	?	7	?	8.2µM*	10µM*
Cc1nc2ccc(Cl)cc2c(-c2ccccc2)c1C(=O)N(C)C	0%	1	11%	13%	-19%
O=C1NC(Cc2c[nH]c3ccccc23)C(=O)N1CCOc1ccccc1 (centres undefined)	-4%	-10	-1%	-10%	-17%
O=C(c1ccc2c(c1)OCO2)[C@@H]1[C@@H]2C(=O)N(C3CCCCC3)C(=O)[C@@H]2C2c3ccccc3C=CN21 (some centres undefined)	-11%	-17	0%	16µM*	?
COC(=O)[C@]12CCCCC=C1N(Cc1ccccc1)C(=O)[C@H](CC(=O)NCc1ccccc1)C2	-4%	-26	?	?	?
CCOC(=O)N1CCN(C(=O)c2cnn3c(C)c(Cc4ccc(C)cc4)c(C)nc23)CC1	12%	-3	11%	?	?

From PubChem
